aSyn UTR inh – 5' untranslated region of α-synuclein, MLPCN primary screen | inhibition, % (tested at 7.5 µM) | alpha-synuclein 5'UTR reporter, inhibitor activity | hit rate 0.82% among 300,000; in the data active = inhibition above about 60%; inconclusive = no clear call, values can overlap the other calls;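 note: H4 neuroglioblastoma cells stably carrying SNCA 5'UTR luciferase fusion; 0% = DMSO wells and 100% = positive control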
KLF5 inhibitor – kruppel-like factor 5 inhibition; hit rate 0.23% among 290,000; DLD-1 KLF5 promoter-luciferase reporter, luminescence; inhibition, % at 5 µM;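 active = inhibition above a per-plate limit of that plate's mean compound inhibition plus 3 SD, cut at about 60% in these data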;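 note: 0% = DMSO wells and 100% = LY294002 at 200 µM; higher means less KLF5 promoter-driven luciferase light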
BaF3 parental – parental Ba/F3 viability inhibition as JAK2V617F counter-screen | CellTiter-Glo ATP luminescence | inhibition, % at 5.6 µM | hit rate 1.1% among 220,000 | AID 1486;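 active = inhibition above a per-campaign cutoff, the mean inhibition of all tested compounds plus 3 SD, cut at about 27% in these data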;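 note: 0% = DMSO wells and 100% = JAK Inhibitor I control wells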
Ba/F3 V617F tox – lowers viability of Ba/F3 cells expressing EpoR and JAK2V617F; ATP luminescence; inhibition, % at 5.6 µM; hit rate 1.1% among 220,000;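 active = inhibition above the campaign mean plus 3 SD over all tested compounds, cut at about 24% in these data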;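 note: cytokine-independent growth of Ba/F3 cells driven by EpoR plus mutant JAK2; 0% = DMSO-treated cells and 100% = JAK inhibitor I control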
APP 5UTR inh – APP translation inhibition. SH-SY5Y APP 5'UTR-luciferase reporter, luminescence. inhibition, % at 2 µM. hit rate 0.82% among 190,000;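 active = inhibition above a set limit, derived from the sample mean plus 3 SD, cut at about 45% in these data; inconclusive = one replicate passes the limit while the other fails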
IEC-6 tox – counter-screen for KLF5 inhibitors: cytotoxicity in IEC-6 cells; IEC-6 cytotoxicity, luminescence viability; inhibition, % at 5 µM; hit rate 0.78% among 290,000; AID 1825; in the data active = inhibition above about 22%;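 note: 0% = plate median of test compound wells and 100% = cytotoxic reference compound wells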
* = called active by the depositor; ? = inconclusive; nt = no result shown; ! = a repeat was not active. The list is not random: actives were taken first. Their share in the collection is about 2.2%.

SMILES | aSyn UTR inh | KLF5 inhibitor | BaF3 parental | Ba/F3 V617F tox | APP 5UTR inh | IEC-6 tox
c1ccc(-c2nnc(-c3ccccn3)s2)nc1 | 78.4* | -93.5 | 9.9 | 4.5 | nt | -1.5
Cc1cc(N(C(=O)c2ccco2)C(C(=O)NC2CCCCC2)c2ccccc2)ccc1-n1cnnn1 (configuration not stated) | -6.1 | 1.4 | 51.3* | -3.1 | -9.2 | -5.5
CCCCCn1c2c(c(=N)c3ccccc31)CCC2 | 50.7 | 37.9 | 69.2* | 89.5* | nt | 16.5
COC(=O)CCC(=O)NC(=S)Nc1sc(C)c(C)c1C(N)=O | 89.5* | 57.9 | 71.3* | 75.0* | 93.9* | 40.5*
Cc1cc(C)c2cc(C=O)c(Cl)nc2c1 | -7.3 | -12.0 | 2.8 | 0.9 | 93.2* | 6.2
O=C(NCc1cccnc1)c1ccc(NC(=O)c2ccco2)cc1 | -19.8 | -39.1 | 1.6 | -3.6 | 0.1 | 3.8
O=C(CN1C(=O)NC2(CCCC2)C1=O)Nc1ccc(Cl)cc1F | 6.2 | -13.1 | nt | nt | nt | -2.4
CCOc1ccccc1CNC(=O)c1cc2oc3ccccc3c2n1CC | 65.6* | -21.6 | 2.4 | -4.5 | nt | -1.1
COc1ccc(C(=O)N/N=C/c2ccc(OC)c(COc3ccccc3)c2)cc1 | 8.9 | -40.8 | nt | nt | nt | 0.4
COc1cccc(/C=N/Nc2ncnc3c2ncn3Cc2ccccc2)c1O | 101.9* | 11.9 | 58.6* | 71.0* | 88.3* | 0.5
O=C(O)[C@H]1CCCC[C@H]1C(=O)Nc1ccc(S(=O)(=O)N2CCOCC2)cc1 | 22.3 | -7.7 | nt | nt | nt | -2.3
Cc1ccc(C2Cc3cc(O)c(O)cc3CN2)cc1 (configuration not stated) | 89.0* | nt | nt | nt | nt | nt
O=C(O)[C@@H]1CCCC[C@@H]1C(=O)N1CCc2ccccc2C1CN1C(=O)c2ccccc2C1=O (some centres not stated) | 67.7* | -28.9 | -2.1 | -3.3 | 19.9 | -1.3
C/C(Cl)=C\Cn1c(O)c(N=NC(N)=S)c2cc(Br)ccc21 | 70.1* | -8.0 | 3.8 | 3.8 | 30.6 | 30.3*
COc1ccc(-c2cc(C(=O)O)nc3ccc4ccccc4c23)cc1OC | -42.8 | -21.6 | 7.0 | 2.6 | -1.3 | 3.9
N#Cc1ccccc1S(=O)(=O)N1CCN(S(=O)(=O)c2ccc(Br)c(C(=O)O)c2)CC1 | -20.8 | -53.1 | nt | nt | nt | -7.4
CC(C)C(C(=O)Nc1ccc2c(c1)OCCO2)N1C(=O)c2ccccc2C1=O (configuration not stated) | -2.9 | 12.1 | 93.6* | 0.2 | -13.1 | -6.5
O=c1cc(CSc2nnc(-c3cccs3)n2Cc2ccccc2)nc2sc3ccccc3n12 | -16.4 | -5.5 | 54.9* | 43.0* | 5.2 | 1.8
COCCCNC1=C(Cl)C(=O)c2ccccc2C1=O | -29.7 | -25.1 | 3.3 | 1.3 | nt | 20.6
CCOC(=O)C1CCCN(S(=O)(=O)c2cc3c4c(c2)CCC(=O)N4CCC3)C1 (configuration not stated) | 5.9 | nt | nt | nt | nt | nt
CCCCCCCn1c2c(c(=N)c3ccccc31)CCC2 | 79.4* | -12.1 | 77.9* | 98.8* | 6.6 | 33.6*
CC(C)(C)SCCNC(=O)/C=C/c1ccc(F)cc1 | -67.8 | -75.7 | 2.4 | -1.5 | -9.8 | -5.0
COc1ccc(OCc2nn[nH]n2)cc1 | -11.6 | -8.7 | nt | nt | nt | -2.9
CCCc1nc2oc3c(NCCCN(C)C)ncnc3c2c2c1CCCC2 | 107.7* | -31.2 | 68.7* | 68.4* | nt | -5.6
O=S(Cc1ccc(Br)cc1)Cc1nnc(SCc2ccc(Br)cc2)n1-c1ccccc1 (configuration not stated) | 10.3 | 17.0 | 33.8* | 14.8 | 14.7 | 7.3
SMILES | aSyn UTR inh | KLF5 inhibitor | BaF3 parental | Ba/F3 V617F tox | APP 5UTR inh | IEC-6 tox
CCc1nc2ccccc2c(=O)n1/N=C/c1ccc(OC)cc1 | 15.5 | nt | nt | nt | nt | nt
Cc1ccc(C(=O)Nc2cccc(C(F)(F)F)c2)cc1Nc1cnccn1 | 34.3 | nt | nt | nt | nt | nt
O=C(COC(=O)C1C2CC3OC(=O)C1C3C2)Nc1cccc(Cl)c1 (configuration not stated) | 6.4 | -32.4 | nt | nt | nt | -4.7
Cn1cc(/C=C/c2cc[n+](C)cc2)c2cc(F)ccc21 | 22.7 | -7.9 | nt | nt | nt | 3.5
COc1ccc(-c2nc(NC(=O)CCNC(=O)c3ccco3)sc2C)cc1 | 6.1 | -15.1 | 27.9* | -1.4 | 12.4 | -1.7
CCCc1nnc(NC(=O)CCC(=O)NCCc2ccc(OC)c(OC)c2)s1 | 7.8 | -32.3 | -4.3 | -3.4 | 73.3* | -0.8
Cc1ccc(NS(=O)(=O)c2ccc3c(c2)n(C)c(=O)n3C)c(C)c1 | 2.7 | -5.3 | nt | nt | nt | 0.8
CN1/C(=C\C(=O)COC(=O)CNC(=O)c2ccc3ccccc3c2)C(C)(C)c2ccccc21 | 20.7 | -3.0 | 33.9* | 21.8 | -17.9 | -0.8
Cc1ccc(NC(=O)CN(C)C(=O)Cn2ncc(Cl)c(Cl)c2=O)cc1 | 81.7* | -15.6 | -2.0 | 0.0 | 96.4* | 18.9
CC(CC(=O)Nc1nnc(CC(C)(C)C)s1)c1ccccc1 (configuration not stated) | -11.3 | -37.9 | nt | nt | nt | -10.5
BrC(/C=C\c1ccccc1)=N/Nc1nc(N2CCOCC2)nc(N2CCOCC2)n1 | -27.2 | -19.2 | -1.7 | -1.2 | 27.0 | -4.1
Cc1ccc(C(=O)Nc2ncc(C)s2)o1 | -119.0 | -177.3 | 7.8 | 2.9 | -29.8 | 5.3
CCN(c1ccccc1)S(=O)(=O)c1ccc(OC)c(NC(=O)CNC)c1 | -5.8 | -24.2 | 29.6* | 7.6 | -11.7 | 4.9
COc1ccc2c(c1)[nH]c1c(N3CCN(Cc4ccc5c(c4)OCO5)CC3)ncnc12 | 5.0 | -27.0 | 36.7* | 40.5* | 3.1 | 13.9
Cc1cc(C2=NNC(=NC3CC3)SC2)c(C)n1-c1ccccc1 | 95.2* | 21.4 | 2.7 | -1.6 | 75.9* | 0.4
O=C(NCCc1ccc(Cl)cc1)C1CCC(=O)N1Cc1ccc(F)cc1 (configuration not stated) | 29.0 | -9.7 | 95.6* | -2.9 | -3.4 | -3.8
CCCc1nc2oc3c(NCCN(C)C)ncnc3c2c2c1CCCC2 | -30.2 | 11.4 | -0.8 | -1.4 | -9.8 | 3.5
CC1CN(S(=O)(=O)c2ccc(F)cc2)C(C)N1C(=O)N1CCOCC1 (configuration not stated) | 0.9 | 24.6 | nt | nt | nt | -4.6
COC(=O)c1ccc(OC(=O)CS(=O)c2ccccc2[N+](=O)[O-])cc1 (configuration not stated) | -11.4 | -24.1 | 3.4 | 3.1 | -4.5 | 5.0
CN(C)CCCNC(=O)c1cc(C(=O)c2cccc(Cl)c2Cl)c[nH]1 | -19.7 | -9.3 | nt | nt | nt | 0.7
COc1ccc(C(C(=O)OC(C)CN(C)C)c2ccccc2)cc1 (configuration not stated) | 1.6 | -23.5 | 5.2 | -0.3 | -6.4 | -1.0
COC(=O)c1sccc1N/N=C/c1cccc(OC)c1O | -21.1 | -43.7 | 4.7 | 2.9 | -180.0 | -4.6
Cc1ccc2nc(SCC(=O)NCc3ccco3)[nH]c2c1 | -40.3 | -5.2 | -0.5 | -3.0 | 50.6* | 0.7
COc1ccc(NC(=S)NN(C)C(=S)Nc2ccc(OC)cc2)cc1 | 23.3 | -3.7 | 4.5 | 1.4 | 92.8* | 14.0
CCOc1ccc2c(c1)C(C)=CC(C)(C)N2S(=O)(=O)c1ccc(F)cc1 | -38.4 | -5.7 | nt | nt | nt | 12.3
SMILES | aSyn UTR inh | KLF5 inhibitor | BaF3 parental | Ba/F3 V617F tox | APP 5UTR inh | IEC-6 tox
Cn1c(=O)[nH]c(=O)c2c1nc1n2CC(O)CN1c1ccccc1 (configuration not stated) | 1.7 | 2.4 | nt | nt | nt | -4.1
O=C(NN=C1CCCCCC1)c1ccncc1 | nt | -12.6 | nt | nt | nt | 0.9
N=c1n(Cc2ccccc2)c2ccccc2n1Cc1ccccc1 | 5.3 | -2.9 | 0.3 | 3.6 | -2.8 | 8.9
CCCCN(C(=O)c1cc2ccccc2o1)c1c(N)n(CC(C)C)c(=O)[nH]c1=O | 11.4 | -2.5 | 4.7 | -2.8 | 54.5* | 2.3
Cc1ccc(CCNC(=O)C2CCC(=O)N2Cc2ccc(F)cc2)cc1 (configuration not stated) | -0.2 | 5.1 | nt | nt | nt | -4.6
O=C(Nc1nc(-c2ccccc2)cs1)c1ccccc1NS(=O)(=O)c1ccc(F)cc1 | 63.2* | 21.3 | 45.9* | 22.8 | -1.9 | 13.1

Screening results from PubChem.
